Assay results published in PubChem BioAssay (NCI).
About 83,000 compounds went through this panel and 20% of them were active in at least one assay; those are over-represented in the sample as a whole.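 Testing used 96-well plates and a 48-hour single-concentration exposure. Example: -40 means 40% of the starting cells died.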 The source made the active and inactive calls. How the source made its calls: active means growth percent below 10; inactive means the rest.

How the values were obtained:
Test in all cases: NCI-60 one-dose screen, 48 h (100 = growth as untreated, 0 = no growth, -100 = all killed)
SK-MEL-2 melanoma = conditions: 10 µM unless noted
EKVX NSCLC = conditions: 10 µM
SN12C renal = conditions: 10 µM unless noted
UO-31 renal = conditions: 10 µM unless noted
TK-10 renal = conditions: 10 µM unless noted
ACHN renal = conditions: 10 µM unless noted
CAKI-1 renal = conditions: 10 µM unless noted
A498 renal = conditions: 10 µM unless noted
CCRF-CEM leukemia = conditions: 10 µM
MOLT-4 leukemia = conditions: 10 µM unless noted
OVCAR-8 ovarian = conditions: 10 µM unless noted
OVCAR-5 ovarian = conditions: 10 µM unless noted
OVCAR-4 ovarian = conditions: 10 µM unless noted
SK-OV-3 ovarian = conditions: 10 µM unless noted
IGROV1 ovarian = conditions: 10 µM unless noted
OVCAR-3 ovarian = conditions: 10 µM unless noted
HS 578T breast = conditions: 10 µM unless noted
NCI/ADR-RES ovarian = conditions: 10 µM unless noted
RPMI-8226 leukemia = conditions: 10 µM unless noted
SR leukemia = conditions: 10 µM unless noted

Measured: growth

COc1cc(-c2nc(/C=C3/C(=O)Nc4ccccc43)c3ccccn23)cc(OC)c1OC
active: OVCAR-3 ovarian -8.37%
inactive: SK-MEL-2 melanoma 43.7% | EKVX NSCLC 102% | SN12C renal 79.3% | UO-31 renal 41.9% | TK-10 renal 120% | ACHN renal 58.6% | CAKI-1 renal 58.2% | A498 renal 111% | CCRF-CEM leukemia 72.7% | MOLT-4 leukemia 62.8% | OVCAR-8 ovarian 32.8% | OVCAR-5 ovarian 82.9% | OVCAR-4 ovarian 76.4% | SK-OV-3 ovarian 74.2% | IGROV1 ovarian 51.6% | HS 578T breast 76.9% | NCI/ADR-RES ovarian 47.2%

O=C(/C=C/c1cccc(O)c1)c1cccc(-n2cc(-c3ccc(Cl)cc3)[nH]c2=O)c1
inactive: A498 renal 61.7% | OVCAR-4 ovarian 10.4% | SK-OV-3 ovarian 37.7%
active: SK-MEL-2 melanoma -45.5% | EKVX NSCLC 1.79% | SN12C renal -47% | UO-31 renal -78.3% | TK-10 renal 0.394% | ACHN renal -80.6% | CAKI-1 renal -53.9% | CCRF-CEM leukemia -4.75% | MOLT-4 leukemia -29% | OVCAR-8 ovarian -2.92% | OVCAR-5 ovarian -47.3% | IGROV1 ovarian -42.9% | OVCAR-3 ovarian -79.7% | HS 578T breast -48.4% | NCI/ADR-RES ovarian 3.39%

Cc1ncc(C(=O)Nc2ccc(CN3CCN(C)CC3)c(C(F)(F)F)c2)cc1C#Cc1cnc(NC2CC2)c2ncccc12
inactive: SK-OV-3 ovarian 43.3% | HS 578T breast 43%
active: SK-MEL-2 melanoma -27.3% | EKVX NSCLC -86% | SN12C renal -85.3% | UO-31 renal -97% | TK-10 renal -92.2% | ACHN renal -100% | CAKI-1 renal -0.579% | A498 renal -60.4% | CCRF-CEM leukemia -43% | MOLT-4 leukemia -65.4% | RPMI-8226 leukemia -41.1% | OVCAR-8 ovarian -91.7% | OVCAR-5 ovarian -91.1% | OVCAR-4 ovarian -60.5% | IGROV1 ovarian -80.4% | OVCAR-3 ovarian -90.4% | NCI/ADR-RES ovarian -41.9%

Nc1cc(N)c2nc(-c3ccccc3)c(NCCc3ccc(Cl)c(Cl)c3)nc2c1
active: SK-MEL-2 melanoma -62.7% | EKVX NSCLC -100% | SN12C renal -96.6% | UO-31 renal -93% | TK-10 renal -92.5% | ACHN renal -100% | CAKI-1 renal -92.4% | A498 renal -34.4% | CCRF-CEM leukemia -66.1% | MOLT-4 leukemia -16.4% | RPMI-8226 leukemia -60.6% | OVCAR-8 ovarian -90.6% | OVCAR-5 ovarian -76.9% | OVCAR-4 ovarian -85.5% | SK-OV-3 ovarian -80.7% | IGROV1 ovarian -77.8% | OVCAR-3 ovarian -91.2% | HS 578T breast -22.7% | NCI/ADR-RES ovarian -54.3%

COC(=O)c1ccc2[nH]c(O)c(C(=Nc3ccc(N(C)C(=O)CN4CCN(C)CC4)cc3)c3ccc4c(c3)OCO4)c2c1
active: SK-MEL-2 melanoma -36.7% | TK-10 renal -9.95% | ACHN renal 8.02% | CAKI-1 renal 4.52% | A498 renal -19.1% | CCRF-CEM leukemia 4.01% | MOLT-4 leukemia 0.682% | SK-OV-3 ovarian -8.57% | IGROV1 ovarian 4.12%
inactive: EKVX NSCLC 37.3% | SN12C renal 10.9% | UO-31 renal 14.7% | OVCAR-8 ovarian 20.3% | OVCAR-5 ovarian 35.8% | OVCAR-4 ovarian 28.1% | OVCAR-3 ovarian 10.9% | HS 578T breast 10.5% | NCI/ADR-RES ovarian 104%

CC(=O)Nc1nc(C)c(C(=O)N/N=C/N2CCOCC2)s1
inactive: SK-MEL-2 melanoma 34.1% | EKVX NSCLC 122% | SN12C renal 105% | UO-31 renal 89% | TK-10 renal 103% | ACHN renal 104% | CAKI-1 renal 140% | A498 renal 110% | CCRF-CEM leukemia 76.3% | SR leukemia 169% | RPMI-8226 leukemia 116% | OVCAR-8 ovarian 115% | OVCAR-5 ovarian 106% | OVCAR-4 ovarian 119% | SK-OV-3 ovarian 110% | IGROV1 ovarian 70.3% | OVCAR-3 ovarian 104% | HS 578T breast 97.6% | NCI/ADR-RES ovarian 120%

CCOc1ccc(/C=N/NC(=O)c2cccc3ccccc23)cc1OCC
inactive: SK-MEL-2 melanoma 106% | EKVX NSCLC 99.1% | SN12C renal 96.1% | UO-31 renal 81.6% | TK-10 renal 111% | ACHN renal 102% | CAKI-1 renal 99.3% | A498 renal 78.1% | CCRF-CEM leukemia 84.1% | RPMI-8226 leukemia 83.8% | OVCAR-8 ovarian 105% | OVCAR-5 ovarian 104% | OVCAR-4 ovarian 91.9% | SK-OV-3 ovarian 99.2% | IGROV1 ovarian 108% | OVCAR-3 ovarian 96.4% | HS 578T breast 98.6% | NCI/ADR-RES ovarian 97.9%

O=C(N/N=C\c1ccc(Cl)cc1)C(=O)N/N=C\c1ccc(Cl)cc1
inactive: SK-MEL-2 melanoma 98.4% | EKVX NSCLC 102% | SN12C renal 90.8% | UO-31 renal 78.3% | TK-10 renal 105% | ACHN renal 96.8% | CAKI-1 renal 94.6% | A498 renal 101% | CCRF-CEM leukemia 90.7% | SR leukemia 90.7% | RPMI-8226 leukemia 95.7% | OVCAR-8 ovarian 102% | OVCAR-5 ovarian 105% | SK-OV-3 ovarian 92.4% | IGROV1 ovarian 88.7% | OVCAR-3 ovarian 123% | NCI/ADR-RES ovarian 104%
